Measured values from PubChem BioAssay AID2284333 (EPA ToxCast).
Records with an inconclusive call do not appear. Active and inactive are the calls of the source. The calls were made as follows: active = hit-call score of the fitted dose curve at least 0.9, where 1 is the maximum; inconclusive = response in the unintended direction; inactive = score below 0.9.

The compounds below were run against rainbow trout Glucocorticoid Receptor (GR), nr3c1 (gene 100136786) (UniProt P49843) (assay: ATG_rtGR_EcoTox2: Attagene TRANS-FACTORIAL EcoTox-2 HepG2 Assay for rainbow trout Glucocorticoid Receptor (GR)).
Protocol: ATG_EcoTox2 is a cell-based, multiplexed assay created by modifying the existing Attagene TRANS-FACTORIAL system to include a panel of nuclear receptors from some or all the following species: human (Homo sapiens), african clawed frog (Xenopus laevis), rainbow trout (Oncorhynchus mykiss), japanese medaka (Oryzias latipes), and zebrafish (Danio rerio). The ECOTOX2-FACTORIAL format uses HepG2, a human liver cell line, with measurements taken at 24 hours after chemical dosing in a 24-well plate. ATG_rtGR_EcoTox2 is one of 29 assay components calculated in the ATG_EcoTox2 assay. It is designed to make measurements of mRNA induction, a form of inducible reporter, as detected with fluorescence intensity signals by Reverse transcription polymerase chain reaction (RT-PCR) and Capillary electrophoresis technology.The assay endpoint ATG_rtGR_EcoTox2 was analyzed in the positive analysis fitting direction relative to DMSO as the negative control and baseline of activity. Using a type of inducible reporter, measures of mRNA for gain-of-signal activity can be used to understand the reporter gene at the transcription factor-level as they relate to the gene for glucocorticoid receptor. Furthermore, this assay endpoint can be referred to as a primary readout, because this assay has produced multiple assay endpoints where this one serves a reporter gene function. To generalize the intended target to other relatable targets, this assay endpoint is annotated to the nuclear receptor intended target family, where the subfamily is steroidal.
Human liver HepG2 cells are transiently transfected with multiple reporter transcription units (MRTUs) in 6-well plates using FuGene 6 reagent (Roche; 3 ml FuGene/1 mg DNA). The MRTU constructs are regulated by a cis-regulating element (promoter). Each RTU expresses a GAL4-UAS that regulates the transcription of a nearby target reporter gene sequence. A major difference between the CIS and TRANS system is that in CIS activities of endogenous TFs are measured, whereas the TRANS assay evaluates changes in activities of exogenous, chimeric NR-Gal4 proteins. […] At the end of 24 hour incubation, total RNA was isolated using TriZol reagent (Invitrogen). The isolated RNA is then reverse-transcribed using oligo(dT) primer and Mo-MLV reverse transcriptase (Invitrogen) with DNAse I (Ambion) treatment for 30 min. The one-tenth of the produced cDNA was amplified by PCR using Taq DNA polymerase (Invitrogen) and two reporter sequence-specific primers. The PCR products were fluorescently labeled by primer extension with 6-arboxyfluorescein (6-FAM) 5'-labeled reporter sequence-specific primer (2 min at 95 C, 20 s at 68 C and 10 min at 72 C) and these products were digested with 5U of HpaI (New England Biolabs) for 2h at 37 C. The fragments were purified using Qiaquick PCR columns (Qiagen), analyzed on an ABI 3130xL genetic analyzer (Applied Biosystems) with peak positions identified by using a set of X-rhodamine (ROX)-labeled MapMarker1000 molecular weight standards (BioVentures). The raw capillary electrophoresis data was processed using Attagraph software (Attagene).

Sequence of rainbow trout Glucocorticoid Receptor (GR), nr3c1 (gene 100136786) (P49843 whole entry, looked up): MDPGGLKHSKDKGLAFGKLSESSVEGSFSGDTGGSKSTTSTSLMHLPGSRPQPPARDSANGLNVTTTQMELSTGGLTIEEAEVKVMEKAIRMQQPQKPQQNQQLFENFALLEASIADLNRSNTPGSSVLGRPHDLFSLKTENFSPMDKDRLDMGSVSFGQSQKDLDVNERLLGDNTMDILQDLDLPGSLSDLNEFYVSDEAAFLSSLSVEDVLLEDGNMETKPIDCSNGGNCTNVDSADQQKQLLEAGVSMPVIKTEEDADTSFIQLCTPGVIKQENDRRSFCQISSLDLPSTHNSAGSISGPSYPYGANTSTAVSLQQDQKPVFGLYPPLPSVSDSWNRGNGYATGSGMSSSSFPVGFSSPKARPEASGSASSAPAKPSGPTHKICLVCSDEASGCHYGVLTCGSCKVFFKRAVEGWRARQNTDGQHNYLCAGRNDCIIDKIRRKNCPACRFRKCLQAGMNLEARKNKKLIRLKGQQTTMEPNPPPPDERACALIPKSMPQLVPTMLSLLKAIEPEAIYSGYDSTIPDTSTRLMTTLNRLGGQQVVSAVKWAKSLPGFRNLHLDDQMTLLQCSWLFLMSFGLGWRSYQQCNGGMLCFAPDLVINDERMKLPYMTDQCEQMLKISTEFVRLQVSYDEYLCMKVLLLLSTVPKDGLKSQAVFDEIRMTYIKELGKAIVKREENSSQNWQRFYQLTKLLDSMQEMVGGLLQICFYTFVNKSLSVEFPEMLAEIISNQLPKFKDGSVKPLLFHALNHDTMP

SMILES	outcome	AC50
CC(c1cc2ccccc2s1)N(O)C(N)=O (stereo unspecified)	inactive	
CC(C)(Oc1ccc(Cl)cc1)C(=O)O	inactive	
CC(C)OC(=O)C(C)(C)Oc1ccc(C(=O)c2ccc(Cl)cc2)cc1	inactive	
C=C(c1ccc(C(=O)O)cc1)c1cc2c(cc1C)C(C)(C)CCC2(C)C	inactive	
C[C@@H]1C[C@H]2[C@@H]3CCC4=CC(=O)C=C[C@]4(C)[C@@]3(F)[C@@H](O)C[C@]2(C)[C@@]1(O)C(=O)COP(=O)(O)O		20.6 nM (active)
Cc1ccc(C)c(OCCCC(C)(C)C(=O)O)c1	inactive	
